# Results reported in publication PMC6212790, “How bacterial xenogeneic silencer rok distinguishes foreign from self DNA in its resident genome”.
# In all, about 33,000 sequences were measured (“e-score”: median about -0.038, highest 2% from about 0.33 on). The list comes from a sample in which the highest values are over-represented; it also holds similar and randomly drawn sequences.
# Target: T1, GST-Rok-C97-191 (Bacillus subtilis subsp. subtilis str. …, UniProt O34857 97-191)
# T1 sequence: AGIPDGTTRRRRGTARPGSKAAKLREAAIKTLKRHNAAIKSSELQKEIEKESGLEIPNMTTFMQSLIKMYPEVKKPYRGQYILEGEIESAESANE
# Assay: protein binding microarray; Rok is a gene silencer of Bacillus subtilis; high values mean tight binding
# Conditions: protein: recombinant; tags: GST (pTH5325, pDEST15-Magic modified); dsDNA, one strand shown
# Summary of the method: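 Each has a 25-mer constant primer and a 35-mer variable part from a de Bruijn sequence of order 10, covering every non-palindromic 8-mer at least 32 times (palindromic 16). Preference for each 8-mer is given as a rank-based, unitless enrichment score (E-score). Its range runs from 0.5 (most favored) to −0.5 (most disfavored).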
row,Sequence,binding signal [E-score]
1,ATTATCTG,0.203
2,ACTACGAT,0.362
3,AACATCTA,0.165
4,AAATAGCC,0.0812
5,GCTGGTTA,0.0982
6,GCTTTCAA,-0.116
7,CCCACTAC,0.0131
8,AAGGCAGC,0.0072
9,AAAGTACA,0.366
10,CAATTCTA,0.287
11,ACTATTAG,0.263
12,GTTTCTAA,-0.0431
13,ATGTAGGA,0.201
14,CTACTAGA,0.293
15,TATAAATA,0.381
16,GAGTAGAA,0.279
17,ATAATTAT,0.137

row,Sequence,binding signal [E-score]
1,AGTAGTCA,0.259
2,CTTTGTCC,-0.101
3,GTATATTA,0.371
4,GAAAAACA,0.0708
5,ACCTGGCA,-0.0345
6,CAACAAGA,-0.163
7,GCCGGACA,0.0879
8,AAGTAGGA,0.0873
9,CTATACAA,0.3
10,TGTATTAA,0.294
11,TGTAAACA,0.079
12,CGACTACC,0.000144
13,GCTATCGA,0.102
14,TACTGGCA,0.0047
15,AAATTTGG,0.0224
16,AGAGTGCG,-0.139
17,TAAAGATA,0.27
